Each structure is given as a SMILES string. The source made the active and inactive calls. Rule for the calls: active = hit-call score of the fitted dose curve at least 0.9, where 1 is the maximum; inactive = score below 0.9.

Assay [1] can be described thus: ATG_M_61_CIS: Attagene CIS-FACTORIAL HepG2 Assay for M61 Transcription Factor (Internal Marker) (AID 2282937). Particulars: HepG2 Attagene CIS-FACTORIAL M61 internal marker reporter; actives raise or lower the signal. The procedure, abridged:
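Fluorescence from labelled cDNA fragments, separated by capillary electrophoresis, quantifies reporter induction. HepG2 cells bearing transiently transfected cis-promoter MRTUs were incubated with test chemical for 24 h; DMSO defined baseline for gain/loss fitting.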

Assay [2] is described as follows: ATG_EGR_CIS: Attagene CIS-FACTORIAL HepG2 Assay for human Early Growth Response 1 (EGR1) (AID 2282938). Conditions: HepG2 Attagene CIS-FACTORIAL EGR reporter mRNA; actives raise or lower the signal. The procedure, abridged:
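Cell-based multiplex transcription assay: HepG2 carrying transfected cis-element reporter units, 24 h chemical treatment. Fluorescence from capillary electrophoresis of RT-PCR products gives mRNA levels; fitting is bidirectional relative to DMSO.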

The nature of assay [3]: ATG_M_19_CIS: Attagene CIS-FACTORIAL HepG2 Assay for M19 Transcription Factor (Internal Marker) (AID 2282939). Conditions: HepG2 Attagene CIS-FACTORIAL M19 internal marker reporter; actives raise or lower the signal. The procedure, abridged:
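Signals come from fluorescence of labelled reporter-specific PCR fragments resolved by capillary electrophoresis, following 24 h treatment of HepG2 cells transfected with cis-promoter reporter units; activity was fitted in both directions relative to DMSO.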

A short description of assay [4]: ATG_ERE_CIS: Attagene CIS-FACTORIAL HepG2 Assay for Estrogen Response Element (ERE) (AID 2282940). Conditions: HepG2 ERE cis-reporter, Attagene RNA transcript; actives raise or lower the signal. The procedure, abridged: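 Fluorescence of capillary-separated, FAM-labelled reporter cDNA fragments indicates reporter mRNA levels in HepG2 cells exposed to chemicals for 24 h. Transient transfection with cis-regulated units; data fitted in both directions against DMSO.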

Assay [5] in a line: ATG_Ets_CIS: Attagene CIS-FACTORIAL HepG2 Assay for human Erythroblast Transformation Specific (ETS) (AID 2282941). Conditions: HepG2 ETS cis-reporter transcription, actives raise or lower the signal. The gist of the method:
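HepG2 cells transiently transfected with cis-promoter reporter transcription units were dosed for 24 h; reporter mRNA was measured by RT-PCR, 6-FAM primer extension, HpaI digestion and capillary electrophoresis, with bidirectional fitting against DMSO baseline.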

Assay [6] in a line: ATG_FoxO_CIS: Attagene CIS-FACTORIAL HepG2 Assay for human Forkhead box O (FoxO) (AID 2282943). Conditions: HepG2 Attagene cis-reporter, FoxO element, mRNA; actives raise or lower the signal. The procedure, abridged: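 Read-out: fluorescence of 6-FAM-labelled reporter cDNA fragments resolved by capillary electrophoresis. Transiently transfected HepG2 cells were dosed for 24 h; activity fitted in both directions relative to DMSO controls.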

Assay [7] is described as follows: ATG_GLI_CIS: Attagene CIS-FACTORIAL HepG2 Assay for human Zinc Finger Protein GLI1 (AID 2282945). Particulars: HepG2, Attagene cis-factorial reporter mRNA, GLI element; actives raise or lower the signal. The gist of the method: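 Transiently transfected HepG2 cells report endogenous transcription factor activity via cis-element-driven reporter units. After 24 h compound exposure, reporter mRNA was measured by RT-PCR with capillary electrophoresis; bidirectional fitting against DMSO baseline.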

Assay [8] has as its target Bile acid receptor (Homo sapiens) (UniProt Q96RI1). The assay can be described thus: ATG_IR1_CIS: Attagene CIS-FACTORIAL HepG2 Assay for human Nuclear Receptor Subfamily 1 Group H Member 4 (NR1H4), IR1 submotif (AID 2282946). Particulars: IR1 reporter transcription, actives raise or lower the signal. The gist of the method: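 HepG2 cells transiently transfected with multiple cis-promoter-driven reporter units to measure endogenous transcription factor activity; 24 h exposure. Reporter mRNA read by RT-PCR, FAM labelling, HpaI digestion and capillary electrophoresis. Bidirectional fit versus DMSO.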

Assay [9] in a line: ATG_GRE_CIS: Attagene CIS-FACTORIAL HepG2 Assay for human Glucocorticoid Response Elements (GRE) (AID 2282947). Conditions: HepG2 GRE cis-reporter, Attagene multiplex mRNA; actives raise or lower the signal. The procedure, abridged: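 Transiently transfected HepG2 cells carrying GRE cis-reporter units (endogenous TF activity) dosed 24 h; reporter mRNA quantified by RT-PCR, 6-FAM labelling, HpaI digestion and capillary electrophoresis. Bidirectional fit versus DMSO baseline.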

The nature of assay [10]: ATG_ISRE_CIS: Attagene CIS-FACTORIAL HepG2 Assay for human Interferon Regulatory Factor 1 (IRF1) binding to an Interferon-Stimulated Response Element (ISRE) (AID 2282948). Conditions: HepG2 ISRE cis-reporter (Attagene), mRNA transcription readout; actives raise or lower the signal. The procedure, abridged: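 HepG2 cells transiently transfected with multiplexed cis-promoter reporter units; after 24 h compound exposure, reporter mRNA quantified by RT-PCR, FAM labelling, HpaI digestion and capillary electrophoresis. Bidirectional fit versus DMSO baseline.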

Assay [11] in a line: ATG_M_32_CIS: Attagene CIS-FACTORIAL HepG2 Assay for M32 Transcription Factor (Internal Marker) (AID 2282949).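 Note: background control marker of the multiplexed CIS panel rather than a real target.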 Particulars: HepG2 Attagene cis-factorial M32 reporter, mRNA; actives raise or lower the signal. The gist of the method:
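HepG2 cells transiently transfected with multiplexed cis-regulated reporter units, dosed 24 h. Reporter mRNA quantified by RT-PCR, 6-FAM labelling, HpaI digestion and capillary electrophoresis; bidirectional fit vs DMSO.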

Assay [12] can be described thus: ATG_M_06_CIS: Attagene CIS-FACTORIAL HepG2 Assay for M06 Transcription Factor (Internal Marker) (AID 2282950). Particulars: HepG2 Attagene CIS-FACTORIAL M06 internal marker reporter; actives raise or lower the signal. The procedure, abridged: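 HepG2 liver cells, 24 h exposure. Reporter transcripts from transfected cis-element constructs quantified by RT-PCR/capillary electrophoresis fluorescence. Bidirectional curve fit against DMSO.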

The target of assay [13] is Hypoxia-inducible factor 1-alpha (Homo sapiens) (UniProt Q16665). The assay can be described thus: ATG_HIF1a_CIS: Attagene CIS-FACTORIAL HepG2 Assay for human Hypoxia Inducible Factor 1 (HIF1A) (AID 2282951). Conditions: HepG2 Attagene cis-factorial HIF1a reporter transcription; actives raise or lower the signal. The procedure, abridged:
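In this multiplexed cell assay, HepG2 cells bearing transfected cis reporters are dosed for 24 h and reporter mRNA is read by RT-PCR plus capillary electrophoresis; signal increases and decreases are both scored against DMSO.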

The target of assay [14] is Hepatocyte nuclear factor 6 (Homo sapiens) (UniProt Q9UBC0). The assay can be described thus: ATG_HNF6_CIS: Attagene CIS-FACTORIAL HepG2 Assay for human Hepatocyte Nuclear Factor 6 (HNF6) (AID 2282952). Conditions: HepG2 Attagene cis-factorial HNF6 reporter transcription; actives raise or lower the signal. The procedure, abridged: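 Multiplexed mRNA reporter assay in transfected HepG2; 24 h dosing; RT-PCR plus capillary electrophoresis fluorescence; DMSO-referenced bidirectional curve fitting.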
Hepatocyte nuclear factor 6 (Homo sapiens), sequence (Q9UBC0 whole entry, looked up): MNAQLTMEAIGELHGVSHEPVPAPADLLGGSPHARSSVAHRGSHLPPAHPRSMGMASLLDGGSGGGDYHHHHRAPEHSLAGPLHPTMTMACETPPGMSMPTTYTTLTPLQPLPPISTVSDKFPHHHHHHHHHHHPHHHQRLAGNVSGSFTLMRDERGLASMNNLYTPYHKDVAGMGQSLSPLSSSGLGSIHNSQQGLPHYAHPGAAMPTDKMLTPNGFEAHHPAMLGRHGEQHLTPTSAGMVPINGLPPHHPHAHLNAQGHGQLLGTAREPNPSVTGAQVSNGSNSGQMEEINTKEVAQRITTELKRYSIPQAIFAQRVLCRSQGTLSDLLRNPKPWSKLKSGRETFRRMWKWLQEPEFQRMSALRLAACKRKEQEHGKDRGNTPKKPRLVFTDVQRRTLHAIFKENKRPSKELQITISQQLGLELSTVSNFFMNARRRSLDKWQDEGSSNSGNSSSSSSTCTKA

The target in assay [15] is Heat shock factor protein 1 (Homo sapiens) (UniProt Q00613). Kind of assay: ATG_HSE_CIS: Attagene CIS-FACTORIAL HepG2 Assay for human Heat Shock Transcription Factor 1 (HSE) (AID 2282953). Particulars: HepG2 HSE cis-reporter, Attagene RNA transcription; actives raise or lower the signal. The gist of the method: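 Endogenous transcription factor activity captured via cis-promoter reporter units transfected into HepG2; treatment lasted 24 h. Fluorescence intensity of reporter fragments analysed with bidirectional curve fitting, DMSO baseline.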
Heat shock factor protein 1 (Homo sapiens), sequence (Q00613 whole entry, looked up, the tested form may be a part): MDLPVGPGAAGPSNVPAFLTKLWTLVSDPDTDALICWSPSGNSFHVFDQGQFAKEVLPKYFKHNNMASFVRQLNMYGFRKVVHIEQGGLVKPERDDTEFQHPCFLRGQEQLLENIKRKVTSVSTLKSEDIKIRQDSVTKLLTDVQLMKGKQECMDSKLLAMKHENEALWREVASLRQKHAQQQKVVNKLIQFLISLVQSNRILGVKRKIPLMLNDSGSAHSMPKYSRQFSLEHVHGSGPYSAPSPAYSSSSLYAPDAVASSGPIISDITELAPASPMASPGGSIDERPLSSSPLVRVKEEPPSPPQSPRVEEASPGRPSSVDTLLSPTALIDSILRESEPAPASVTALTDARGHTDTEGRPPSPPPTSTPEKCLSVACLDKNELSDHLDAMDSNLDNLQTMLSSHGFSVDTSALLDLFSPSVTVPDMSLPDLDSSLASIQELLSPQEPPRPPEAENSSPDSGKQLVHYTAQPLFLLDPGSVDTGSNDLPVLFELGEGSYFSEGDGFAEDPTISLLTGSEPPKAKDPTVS

A short description of assay [16]: ATG_MRE_CIS: Attagene CIS-FACTORIAL HepG2 Assay for human Metal Responsive Element (MRE) (AID 2282954). Particulars: HepG2 MRE cis-reporter transcription, Attagene multiplex; actives raise or lower the signal. The procedure, abridged: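 HepG2 cells transiently transfected with cis-element-driven reporter units; mRNA measured 24 h after dosing. Reporter transcripts quantified by RT-PCR, FAM labelling, HpaI digestion and capillary electrophoresis; bidirectional fit versus DMSO.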

Assay [17] has as its target Paired box protein Pax-6 (Homo sapiens) (UniProt P26367). Kind of assay: ATG_Pax6_CIS: Attagene CIS-FACTORIAL HepG2 Assay for human Paired Box 6 (PAX6) (AID 2282956). Particulars: HepG2 CIS-FACTORIAL PAX6 reporter transcription, RNA readout; actives raise or lower the signal. The procedure, abridged: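 HepG2 cells transiently transfected with multiplexed cis-promoter reporter units (endogenous TF activity) were dosed for 24 h. Reporter mRNA was quantified by RT-PCR, 6-FAM labeling, HpaI digestion and capillary electrophoresis; bidirectional fitting versus DMSO baseline.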

Assay [18] in a line: ATG_GATA_CIS: Attagene CIS-FACTORIAL HepG2 Assay for human GATA Binding Protein (AID 2282944). Particulars: HepG2 GATA cis-element reporter, Attagene multiplex mRNA; actives raise or lower the signal. The procedure, abridged: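 After transfecting HepG2 cells with multiple cis-regulated reporter units, chemicals are dosed for 24 h; isolated RNA undergoes RT-PCR and fluorescent labeling before capillary electrophoresis, with activity expressed against DMSO.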

Assay [19] has as its target Hepatocyte nuclear factor 3-beta (Homo sapiens) (UniProt Q9Y261). The assay can be described thus: ATG_FoxA2_CIS: Attagene CIS-FACTORIAL HepG2 Assay for human Forkhead box A2 (FOXA2) (AID 2282942). Particulars: HepG2 cis-reporter transcription factor activity, 24 h; actives raise or lower the signal. The procedure, abridged:
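In transiently transfected human HepG2 cells, promoter-driven reporter mRNA levels after 24 h chemical exposure are determined via RT-PCR with capillary electrophoresis. DMSO serves as baseline for bidirectional fitting.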

Assay [20] can be described thus: ATG_PBREM_CIS: Attagene CIS-FACTORIAL HepG2 Assay for human Phenobarbital-responsive Enhancer Module (PBREM) (AID 2282955). Particulars: HepG2 PBREM cis-reporter, Attagene multiplexed transcription; actives raise or lower the signal. The gist of the method: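 After a 24 h incubation with test chemical, transfected HepG2 cells yield total RNA; reporter-specific RT-PCR products are fluorescently labelled, HpaI-digested and resolved by capillary electrophoresis against ROX size standards.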

Bile acid receptor (Homo sapiens), sequence (Q96RI1 whole entry, looked up): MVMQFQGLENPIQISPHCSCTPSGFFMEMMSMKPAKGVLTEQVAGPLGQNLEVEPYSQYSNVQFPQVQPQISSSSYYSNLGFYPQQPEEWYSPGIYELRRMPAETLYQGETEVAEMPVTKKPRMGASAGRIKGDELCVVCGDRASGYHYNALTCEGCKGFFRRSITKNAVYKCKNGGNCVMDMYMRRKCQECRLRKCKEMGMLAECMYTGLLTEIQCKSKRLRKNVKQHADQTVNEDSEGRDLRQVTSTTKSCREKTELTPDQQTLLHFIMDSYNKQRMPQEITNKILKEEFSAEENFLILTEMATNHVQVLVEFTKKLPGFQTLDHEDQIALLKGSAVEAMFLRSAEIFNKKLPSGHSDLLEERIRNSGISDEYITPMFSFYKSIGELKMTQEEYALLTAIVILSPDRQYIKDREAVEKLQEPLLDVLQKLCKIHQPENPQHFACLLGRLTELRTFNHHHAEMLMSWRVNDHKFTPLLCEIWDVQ
Paired box protein Pax-6 (Homo sapiens), sequence (P26367 whole entry, looked up): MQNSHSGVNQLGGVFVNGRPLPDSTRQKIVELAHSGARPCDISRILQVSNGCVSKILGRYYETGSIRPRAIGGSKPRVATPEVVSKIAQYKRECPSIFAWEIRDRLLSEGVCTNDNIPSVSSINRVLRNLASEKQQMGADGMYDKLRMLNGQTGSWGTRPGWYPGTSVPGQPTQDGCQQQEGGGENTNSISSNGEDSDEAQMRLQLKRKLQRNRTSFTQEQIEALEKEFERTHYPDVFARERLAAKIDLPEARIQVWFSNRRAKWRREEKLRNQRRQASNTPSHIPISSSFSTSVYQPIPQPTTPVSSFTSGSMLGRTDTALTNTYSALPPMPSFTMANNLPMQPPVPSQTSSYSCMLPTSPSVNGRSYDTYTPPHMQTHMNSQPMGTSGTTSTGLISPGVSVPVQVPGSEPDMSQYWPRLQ
Hypoxia-inducible factor 1-alpha (Homo sapiens), sequence (Q16665 whole entry, looked up): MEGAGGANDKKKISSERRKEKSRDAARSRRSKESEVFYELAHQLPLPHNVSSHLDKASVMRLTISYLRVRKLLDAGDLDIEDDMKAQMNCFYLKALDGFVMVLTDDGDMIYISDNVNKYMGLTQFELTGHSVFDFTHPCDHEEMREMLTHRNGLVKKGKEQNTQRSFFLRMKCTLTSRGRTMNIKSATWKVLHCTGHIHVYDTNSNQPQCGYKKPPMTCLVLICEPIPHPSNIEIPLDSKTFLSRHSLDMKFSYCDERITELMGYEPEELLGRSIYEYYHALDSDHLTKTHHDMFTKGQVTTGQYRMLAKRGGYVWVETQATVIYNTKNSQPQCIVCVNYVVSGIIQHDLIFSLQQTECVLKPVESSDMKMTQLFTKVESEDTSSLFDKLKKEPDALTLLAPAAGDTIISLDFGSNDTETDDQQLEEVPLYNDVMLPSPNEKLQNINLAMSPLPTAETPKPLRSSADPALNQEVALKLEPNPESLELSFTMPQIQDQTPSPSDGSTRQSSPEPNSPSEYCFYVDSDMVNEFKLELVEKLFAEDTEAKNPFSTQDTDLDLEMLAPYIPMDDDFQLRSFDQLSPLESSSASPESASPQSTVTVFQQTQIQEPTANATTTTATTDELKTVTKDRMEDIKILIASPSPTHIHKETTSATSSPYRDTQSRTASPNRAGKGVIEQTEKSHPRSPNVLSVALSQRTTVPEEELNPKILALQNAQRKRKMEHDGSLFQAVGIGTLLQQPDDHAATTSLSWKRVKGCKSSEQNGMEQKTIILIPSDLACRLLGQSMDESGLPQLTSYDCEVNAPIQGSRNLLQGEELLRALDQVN
Hepatocyte nuclear factor 3-beta (Homo sapiens), sequence (Q9Y261 whole entry, looked up): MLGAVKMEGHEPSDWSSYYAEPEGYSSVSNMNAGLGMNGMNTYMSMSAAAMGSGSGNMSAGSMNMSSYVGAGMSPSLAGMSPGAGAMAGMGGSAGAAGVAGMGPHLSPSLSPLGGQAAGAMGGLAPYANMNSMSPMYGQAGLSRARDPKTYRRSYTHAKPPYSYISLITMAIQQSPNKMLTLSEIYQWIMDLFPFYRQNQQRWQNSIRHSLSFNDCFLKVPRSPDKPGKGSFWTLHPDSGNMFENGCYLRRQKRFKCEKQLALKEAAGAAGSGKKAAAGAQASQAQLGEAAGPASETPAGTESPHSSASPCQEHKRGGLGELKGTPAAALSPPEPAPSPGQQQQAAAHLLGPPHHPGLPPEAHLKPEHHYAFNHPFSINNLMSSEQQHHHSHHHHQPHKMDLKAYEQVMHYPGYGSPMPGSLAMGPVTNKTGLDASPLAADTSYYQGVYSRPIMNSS

As for `COc1ccc([N+](=O)[O-])cc1O`, the compound was called inactive in assay [1], in [2], in [3], in assay [4], in assay [5] and in [6]. Moreover, the call in [7], in assay [8], in assay [9], in [10], in [11] and in assay [12] was inactive. The compound was called inactive in [13], in assay [14], in assay [15], in assay [16] and in assay [17].
For the compound `CCCCCCCCCCCCCl`, the outcome in [1], in [2], in assay [3], in assay [4], in assay [5] and in assay [6] was inactive. Moreover, the outcome in assay [18], in assay [7], in assay [9], in assay [11], in [12] and in [13] was inactive. Also, the compound was classed as inactive in [14], in assay [15], in assay [16] and in assay [17].
For the compound `C=CCN=C=S`, the compound was classed as inactive in assay [1], in assay [2], in assay [3], in assay [4], in [5] and in assay [19]. Further, the call in assay [7], in [8], in assay [10], in assay [11], in assay [12] and in [13] was inactive. Moreover, the compound was classed as inactive in assay [14], in assay [16], in [20] and in assay [17].
As to `CCN(N=O)C(N)=O`, the compound was classed as inactive in [1], in assay [2], in [3], in assay [4], in [5] and in [19]. Besides, the result in assay [18], in assay [7], in assay [8], in assay [9], in assay [11] and in [12] was inactive. Moreover, the compound was called inactive in [13], in assay [14], in assay [15], in assay [16] and in [17].
By AC50 is commonly meant the midpoint of the concentration-response curve, whichever way the signal moves. On to `CC(C)=CC1C(C(=O)OCc2cccc(Oc3ccccc3)c2)C1(C)C` (stereo not given), for which the result in [1], in [2], in [3], in assay [19], in assay [6] and in assay [18] was inactive. In addition, the compound was called inactive in [7], in assay [8], in assay [9], in [10], in assay [12] and in assay [13]. Also, the call in [14], in [15], in [16], in [20] and in assay [17] was inactive. For the same compound, in [4], the AC50 is 100 µM (active).
As to `CCCCCCCCCCCCCCC(Br)C(=O)O` (stereo not given), the AC50 in assay [1] was 183 µM (active); in [2] it was 146 µM (active); in assay [3], 183 µM (active); in [19], 62.4 µM (active); in assay [7] it was 137 µM (active); in [9], 159 µM (active). For the same compound, the AC50 is 183 µM (active) in [12]; 150 µM (active) in [13]; 187 µM (active) in [14]; 154 µM (active) in assay [15]; 161 µM (active) in assay [16]; 100 µM (active) in assay [20]. For the same compound, the AC50 in assay [17] was 142 µM (active). Besides, the outcome in assay [4], in assay [6], in assay [18], in [8] and in [10] was inactive.
For the compound `O=S1(=O)OC(c2cc(Br)c(O)c(Br)c2)(c2cc(Br)c(O)c(Br)c2)c2ccccc21`, the outcome in assay [1], in assay [2], in [3], in assay [4], in [19] and in assay [6] was inactive. The compound was classed as inactive in assay [18], in assay [7], in assay [8], in [9], in assay [10] and in [12]. In addition, the outcome in [13], in assay [14], in assay [15], in assay [16], in [20] and in assay [17] was inactive.
